Inconclusive results are not listed. Where a call stands in place of a potency, no number is given. Active and inactive are the calls of the source. Calls follow the shape of the full dose curve.
Test: Cytotoxicity counterscreen for inhibitors of SARS-CoV-2 cell entry (AID 1645845); also: nearly all actives have a fitted effect of over 50% in size
Details: cell viability (SARS-CoV-2 entry assay cells); series mostly up to 57.1 µM
Procedure, shortened: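 Counterscreen run in the same HEK293-ACE2 line as the pseudotyped-particle entry assay, without particles. Viability after 48 h at 37 C was read as ATP luminescence, scaled between cell-containing and cell-free wells.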
Potency is read from the fitted curve at half-maximal effect.

Compound | Potency
COc1ncc(Nc2ncc([C@H](C)N3CCN(S(C)(=O)=O)CC3)cc2-c2nc(C)nc(N)n2)cc1F | inactive
CCOc1cc(/C=C2/C(=O)N(c3ccccc3)N=C2C)cc(Cl)c1OCC(=O)OC | inactive
C=Cc1cc(O)cc2nc(-c3ccc(O)c(F)c3)oc12 | inactive
COc1ccccc1C(=O)Nc1cc2c(cc1N1CCCCC1)n(C)c(=O)n2C | inactive
c1cn2cc(-c3ccc4cn[nH]c4c3)nc(Nc3ccc(N4CCOCC4)cc3)c2n1 | 2.82 µM (active)
CNc1nc(Nc2cnn([C@H]3CCN(C4COC4)C[C@@H]3F)c2Cl)ncc1C(F)(F)F | inactive
CCOc1cc(C(=O)N2CCC(N3CCN(C)CC3)CC2)ccc1Nc1ncc2c(n1)N(C1CCCC1)c1ccccc1C(=O)N2C | inactive
CC(C)(C)Sc1c(CC(C)(C)C(=O)O)n(Cc2ccc(Cl)cc2)c2ccc(OCc3ccc4ccccc4n3)cc12 | inactive
CN(C)Cc1ccc(S(=O)(=O)n2ccc(/C=C/C(=O)NO)c2)cc1 | 31.6 µM (active)
CCOCc1nc2c(N)nc3ccccc3c2n1CC(C)(C)O | inactive
COc1cccc2c1c(O)c(C(=O)N(C)c1ccc(C(F)(F)F)cc1)c(=O)n2C | inactive
COc1cc(C)[nH]c(=O)c1CN1CCc2c(Cl)cc([C@H](OC)C3COC3)c(Cl)c2C1=O | inactive
CC(=O)N1CCC(Nc2cc(C(=O)NC[C@H](O)CN3CCc4ccccc4C3)ncn2)CC1 | inactive
Cc1c(-c2c(-c3ccc(F)o3)sc3ncnc(O[C@@H](Cc4ccccc4OCc4ccnn4CC(F)(F)F)C(=O)O)c23)ccc(OCCN2CCN(C)CC2)c1Cl | inactive
